Experimental data from PubChem BioAssay AID618 (Sanford-Burnham Center for Chemical Genomics, 2007).
Among all 87,000 compounds or so, about 540 (0.62%) were called active. How the calls were made is not given here. Only a selection was taken, and actives are over-represented in it overall. Results with a measured potency or affinity are listed apart.

Test: inhibitors of MT1-MMP promoter transcription, cell-based, luciferase reporter, luminescence (AID 618);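 further: actives suppress MT1-MMP promoter-driven transcription so potencies describe inhibitors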
Details: MT1-MMP promoter luciferase reporter cells

| Structure (SMILES) | outcome |
| --- | --- |
| Cc1ccc(NC(=O)N2CCOCC2)c(C)c1 | inactive |
| CCn1c(SCC(=O)N2CCN(c3ccc(F)cc3)CC2)nc2ccccc2c1=O | inactive |
| CCc1ccc2oc(-c3cc(N=Cc4cccc(OC)c4O)ccc3O)nc2c1 | active |
| c1nc(N2CCOCC2)c2[nH]cnc2n1 | inactive |
| C/C=C(/C(=C/C)c1ccc(O)cc1)c1ccc(O)cc1 | inactive |
| Cc1nc2c(ccc3nc(NC(=O)c4ccc5c(c4)OCCO5)sc32)s1 | active |
| O=C(CSCc1c(Cl)cccc1Cl)Nc1nccs1 | inactive |
| O=C(Cc1ccccc1)Nc1nc2ccccc2[nH]1 | inactive |
| CC1=C(C(=O)OCc2ccccc2)C(c2ccco2)C2=C(CC(C)(C)CC2=O)N1 (configuration not stated) | inactive |
| O=c1cc(CO)oc(CN2CCN(c3ccccc3F)CC2)c1O | inactive |
| CCCCOc1ccc(C(=O)Nc2cccc(C)n2)cc1 | inactive |
| COc1ccc(Cn2nnnc2C(c2ccc(N(C)C)cc2)N2CCC(C)CC2)cc1 (configuration not stated) | inactive |
| COC(=O)Cc1ccc(NC(=O)c2ccc(Br)o2)cc1 | inactive |
| COc1cc(NS(=O)(=O)c2ccc3c(c2)n(C)c(=O)n3C)cc(OC)c1 | inactive |
| O=C(Nc1ccncc1)c1ccc2c(c1)OCCO2 | inactive |
| c1ccc(-c2noc(-c3cccc4ccccc34)n2)cc1 | inactive |
| CC(=O)CSc1nnc(-c2ccc3c(c2)OCO3)o1 | inactive |
| Cc1ccc(C(=O)CC2(O)C(=O)N(Cc3ccc4c(c3)OCO4)c3ccccc32)cc1 (configuration not stated) | inactive |
| O=C1N(Cc2ccccc2F)c2ccccc2C12OCCCO2 | inactive |
| CSc1nnc(-c2ccc(S(=O)(=O)N3CCOCC3)cc2)n1CC1CCCO1 (configuration not stated) | inactive |
| Cc1ccc(C(=O)N(c2ccccn2)C(C)c2ccco2)cc1 (configuration not stated) | inactive |

| Structure (SMILES) | outcome |
| --- | --- |
| C=CCNC(=O)c1ccc2nccnc2c1 | inactive |
| Cc1noc(C)c1CSc1nc2[nH]ncc2c(=O)n1-c1ccccc1 | active |
| CC(C)OC(=O)C(C)Oc1ccc(C(=O)NCCc2ccccc2)cc1 (configuration not stated) | inactive |
| COC(=O)c1ccccc1NC(=O)CSc1nnc(-c2ccc(C)cc2)o1 | inactive |
| CCCc1cc2c(n1CCc1ccc(Cl)cc1)C(C)C1CN(C(=O)c3ccccc3)C(C)(C(=O)OC)C21 (configuration not stated) | inactive |
| c1ccc(-n2nnnc2SCc2ccccn2)cc1 | inactive |
| Cc1ccc(NC2=C/C(=N\S(=O)(=O)c3cccs3)c3ccccc3C2=O)c(C)c1 | inactive |
| COc1ccc(-c2cc3nc(C)cc(C)n3n2)cc1 | inactive |
| CC1(C)CC(=O)C2=C(C1)Nc1ccccc1NC2c1cccnc1 (configuration not stated) | inactive |
| CCOC(=O)N1CCC(NC(=O)C2CCN(S(=O)(=O)N3CCC(C)CC3)CC2)CC1 | inactive |
| O=C(c1ccccc1-c1ccccc1)N1CCCC1 | inactive |
| FC(F)Sc1ccc(N=C2NN=C(c3ccc4c(c3)OCCO4)CS2)cc1 | inactive |
| CCOc1ccc(-c2nnc(-c3cccs3)o2)cc1 | inactive |
| CCn1cc(Br)c(C(=O)Nc2cccc(SC)c2)n1 | inactive |
| CN(C)CCNS(=O)(=O)c1ccc(Cl)cc1 | inactive |
| CC1(C)CC(=O)c2cnn(-c3nc4ccccc4[nH]3)c2C1 | inactive |
| CCOc1ccccc1OCC(=O)OCC(=O)Nc1ncc(Cl)cc1Cl | inactive |
| CCCCOc1ccc(CN2CCC(O)CC2)cc1 | inactive |
| CC1(CCc2ccccc2)NC(=O)N(Cc2nnc(-c3ccccc3Br)o2)C1=O (configuration not stated) | inactive |
| O=C(Nc1ccc(F)cc1)c1ccccc1F | inactive |
| N#Cc1nn(-c2ccccc2)nc1N1CCCCC1 | inactive |

| Structure (SMILES) | outcome |
| --- | --- |
| O=C(CSc1nnc(COc2ccc(F)cc2)o1)N1c2ccccc2CCc2ccccc21 | inactive |
| CCSc1nnc(-c2ccc(S(=O)(=O)N3CCOCC3)cc2)n1CC1CCCO1 (configuration not stated) | inactive |
| c1ccc(-c2ccccn2)nc1 | inactive |
| Cc1cc(NC(=O)CSc2nc3c(c(=O)n2CCc2ccccc2)SC(C)C3)no1 (configuration not stated) | inactive |
| CC1=CC(C)(C)N2C(=O)C3(C(C#N)=C(N)Oc4cc(C)oc(=O)c43)c3cc(C)cc1c32 (configuration not stated) | inactive |
| CCOC(=O)C1CCCCN1C(=O)CCc1c(C)nc2ncnn2c1C (configuration not stated) | inactive |
| O=C(O)Cc1ccc(NC(=O)c2ccc(NC(=O)c3ccco3)cc2)cc1 | inactive |
| Cc1onc(-c2c(F)cccc2Cl)c1C(=O)NCCCN1CCOCC1 | inactive |
| Cc1ccc(C2C(C#N)=C(N)Oc3n[nH]c(C)c32)cc1 (configuration not stated) | inactive |
| Cc1ccc(C)c(C(=O)CC2(O)C(=O)Nc3ccccc32)c1 (configuration not stated) | inactive |
| C=CS(=O)(=O)c1ccc(Oc2ccc(S(=O)(=O)C=C)cc2)cc1 | active |
| CCCCc1ccc(-c2nc(N)n[nH]2)cc1 | inactive |
| Cc1noc(NS(=O)(=O)c2ccc(NC(=O)CSc3nc4ccccc4[nH]3)cc2)c1C | inactive |
| Cn1ccnc1SCc1cn2ccccc2n1 | inactive |
| COC(=O)C(Cc1cnc(Cl)s1)(C(=O)OC)c1ccc([N+](=O)[O-])cc1 | inactive |
| Cc1ccc(CS(=O)(=O)CCC(=O)NCc2ccc3c(c2)OCO3)cc1 | inactive |
| Nc1ccc2nc(-c3ccccn3)[nH]c2c1 | inactive |
| O=C(Nc1ccccc1C(=O)N1CCN(c2ccccc2)CC1)c1ccco1 | inactive |
| COC(=O)c1sc(NC(=O)c2ccc(OC)cc2OC)nc1C | active |
| CNC(=O)[C@@]1(Cc2ccccc2)C=C[C@@H](C)N1C(=O)OC | inactive |
| CCN(CCNC(=O)C1CCN(c2nnc(-n3cccc3)s2)CC1)c1ccccc1 | inactive |

| Structure (SMILES) | outcome |
| --- | --- |
| O=C1CCC([N+](=O)[O-])C(c2ccccc2Cl)N1 (configuration not stated) | inactive |
| O=C(C1c2ccccc2Oc2ccccc21)N1CCN(c2ccc(Cl)cc2)CC1 | inactive |
| O=C(CN1C(=O)c2ccccc2S1(=O)=O)Nc1cccnc1 | inactive |
| CCC(CO)Nc1ncnc2c1cnn2-c1ccc(OC)cc1 (configuration not stated) | inactive |
| CCC1Oc2ccccc2N(CC(=O)Nc2ccc(OC)cc2OC)C1=O (configuration not stated) | inactive |
| Cc1ccccc1C1CC(c2ccc(F)cc2)Nc2nc(N)nn21 (configuration not stated) | inactive |
| CC(C)CC(=O)Nc1ccc(-c2cn3ccsc3n2)cc1 | inactive |
| CC1=CC(C)(C)N(S(=O)(=O)c2ccc(F)cc2)c2ccccc21 | inactive |
| O=C(COc1ccc(S(=O)(=O)NC2CCCCC2)cc1)NCC1CCCO1 (configuration not stated) | inactive |
| CC(=O)NCCOc1cccc(OCCNC(C)=O)c1 | inactive |
| COc1ccc2sc(NC(=O)c3ccco3)nc2c1 | active |
| O=C(COC(=O)c1cccs1)c1ccc2ccccc2c1 | inactive |
| Cc1ccc2c(c1)c1c3n2CCN(C(=O)CN2CCN(C)CC2)C3CCC1 (configuration not stated) | inactive |
| Cc1ccc2nc3n(c(=O)c2c1)CCCCC3 | inactive |
| COc1ccc(C2C(C#N)=C(N)Oc3n[nH]c(-c4ccccn4)c32)c(OC)c1OC (configuration not stated) | inactive |
| CC(C)Oc1ccccc1C1CC(=O)Nc2cc3c(cc21)OCCO3 (configuration not stated) | inactive |
| CCC(C)NC(=O)c1cc2cc3ccc(OC)cc3nc2s1 (configuration not stated) | inactive |
| Cc1nn(C)cc1C1C2=C(CC(C)(C)CC2=O)OC2=C1C(=O)CC(C)(C)C2 | inactive |
| CCC1=Nc2cc(C(=O)NCCCOC(C)C)ccc2Sc2ccccc21 | inactive |
